For experiment [1], the target named is Thyrotropin-releasing hormone receptor (Homo sapiens) (UniProt P34981). The experiment can be described thus: qHTS assay to identify small molecule agonists of the thyrotropin-releasing hormone receptor (TRHR) signaling pathway (AID 1346891; calls by dose curve;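 further: HEK293 cells expressing TRHR with calcium dye readout; series mostly up to about 58 µM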). The procedure, abridged: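 Overnight-plated (18 h, 37 °C, 5% CO2) TRHR-Hek293 cells; 2 h calcium dye at 37 °C; compound in DMSO; 3-min kinetic fluorescence read.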
Background: Quantitative high-throughput screening tests each substance at several concentrations.

A short description of experiment [2]: Human pregnane X receptor (PXR) small molecule agonists, qHTS cell viability counter screen (AID 1346977). Further: nearly all actives have a fitted effect of over 50% in size. Put shortly: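 After a 5hr pre-incubation, PXR-Luc HepG2 cells received compounds plus positive control in DMSO and were kept 24hr at 37C. Cell viability was quantified by fluorescence from CellTiter-Fluor added for the final hour.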
A short description of experiment [3]: Caspase-3/7 induction in HepG2 cells by small molecules, qHTS assay (AID 1346978). Further: nearly all actives have a fitted effect of over 15% in size. Put shortly:
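Wild-type HepG2 cells, 2,000/well, settled 5 hr at 37 C and 5% CO2, then compound-treated for 17 hr; caspase-3/7 activity read by luminescent Caspase-Glo 3/7 after 30 min at room temperature.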

Experiment [4] is described as follows: Caspase-3/7 induction in CHO-K1 cells by small molecules, qHTS cell viability counter screen (AID 1346979). Further: nearly all actives have a fitted effect of over 35% in size. Further: potency means the concentration at half of the fitted maximal effect. Put shortly: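 Multiplexed with Caspase-Glo 3/7 in CHO-K1 cells, this counter screen added CellTiter-Fluor after 16hr of compound exposure and recorded fluorescence 1hr later.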
Experiment [5] is described as follows: Caspase-3/7 induction in CHO-K1 cells by small molecules, qHTS assay (AID 1346980). Further: nearly all actives have a fitted effect of over 15% in size. The procedure, abridged: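 Wild-type CHO-K1 cells exposed to compounds for 17hr at 37 C, 5% CO2. Caspase-3/7 activity then measured by Caspase-Glo 3/7 luminescence after 30min at room temperature.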
The nature of experiment [6]: Caspase-3/7 induction in HepG2 cells by small molecules, qHTS cell viability counter screen (AID 1346981). Further: series mostly up to about 92 µM; nearly all actives have a fitted effect of over 30% in size. Put shortly:
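Treatment of HepG2 cells with DMSO-delivered compounds ran 16 hr at 37 C following a 5-hr pre-incubation of 2,000 cells/well. CellTiter-Fluor fluorescence, read after 1 hr, served as the viability measure in a qHTS format.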

Experiment [7] addresses Nuclear receptor subfamily 1 group I member 2 (Homo sapiens) (UniProt O75469). The experiment can be described thus: Human pregnane X receptor (PXR) small molecule agonists, qHTS assay (AID 1346982). Further: nearly all actives have a fitted effect of over 35% in size. The procedure, abridged:
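Stable HepG2 line reporting PXR-mediated CYP3A4 expression via luciferase. Treatment: 24 hr with compounds in DMSO at 37 C. Detection: ONE-Glo luminescence.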

Experiment [8] deals with Acetylcholinesterase (Homo sapiens) (UniProt P22303). The experiment can be described thus: Acetylcholinesterase (AChE) small molecule antagonists: colormetric cell-based qHTS assay (AID 1347395; calls by dose curve; further: nearly all actives have a fitted effect of over 30% in size; further: potency means the concentration at half of the fitted maximal effect). The procedure, abridged:
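In this cell-based qHTS, attached SH-SY5Y cells were treated with test chemicals for 30 min, after which acetylthiocholine hydrolysis was followed by DTNB colour development over 90 min at 37 C.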

For experiment [9] the target is unchanged. The experiment can be described thus: Acetylcholinesterase (AChE) small molecule antagonists: enzyme-based qHTS assay (AID 1347397; calls by dose curve; further: nearly all actives have a fitted effect of over 55% in size; further: potency means the concentration at half of the fitted maximal effect). The following applies: Potency: AChE enzyme activity inhibition. The procedure, abridged: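 Colorimetric DTNB read-out of thiocholine released from acetylthiocholine by recombinant human AChE (50 mU/mL as dispensed). Compounds were preincubated 30 min at RT before substrate/DTNB addition, with a 10 min RT reaction.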

Experiment [10] shares this target. The experiment can be described thus: Acetylcholinesterase (AChE) small molecule antagonists: fluorescence cell-based qHTS assay (AID 1347398; calls by dose curve; further: nearly all actives have a fitted effect of over 50% in size). The following applies: Potency: AChE activity. The procedure, abridged: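 SH-SY5Y, 2,000 cells/well, attached overnight; cmpd 30 min 37 C; acetylthiocholine/Thiolite Green cocktail 40 min RT; fluorescence Ex/Em 490/520 nm.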

The target is the same in experiment [11]. The experiment can be described thus: Acetylcholinesterase (AChE) small molecule antagonists: enzyme-based qHTS assay with human liver microsomes (AID 1347399; calls by dose curve; further: nearly all actives have a fitted effect of over 60% in size; further: potency means the concentration at half of the fitted maximal effect). To be noted: Potency: qHTS inhibition. Put shortly:
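Recombinant human AChE (50 mU/mL in the enzyme mix) and human liver microsomes (0.25 mg/mL final) were preincubated with compound and NADPH (0.25 mg/mL final) for 30 min at 37 C. Acetylthiocholine/DTNB was then added; thiocholine was read colorimetrically after 10 min at room temperature.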

Experiment [12] addresses Cytochrome P450 2D6 (Homo sapiens) (UniProt P10635). The experiment can be described thus: Cytochrome P450 Family 2 Subfamily D Member 6 (CYP2D6) small molecule antagonists: luciferase reporter qHTS assay (AID 1671196). Further: series mostly up to about 120 µM; nearly all actives have a fitted effect of over 50% in size. Put shortly:
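Chemicals tested for interference with CYP2D6 activity; proluciferin substrate, NADPH regeneration, 1 h at room temperature, luminescent detection.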
A general note: Reporter assays use an easily measured gene product as a stand-in for the process of interest.

In experiment [13] the target is Cytochrome P450 2C19 (Homo sapiens) (UniProt P33261). The experiment can be described thus: Cytochrome P450 Family 2 Subfamily C Member 19 (CYP2C19) small molecule antagonists: luciferase reporter qHTS assay (AID 1671197). Further: nearly all actives have a fitted effect of over 65% in size. Further: potency means the concentration at half of the fitted maximal effect. On activity change, negative = inhibition: series mostly up to about 120 µM. Put shortly:
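First, compounds are pinned into enzyme-substrate mix and held 10 min at room temperature. Second, NADPH regeneration solution is added and plates incubate 1 h at 37C. Third, detection reagent is added and luminescence read after 20 min.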

Experiment [14] deals with Cytochrome P450 2C9 (Homo sapiens) (UniProt P11712). The experiment can be described thus: Cytochrome P450 Family 2 Subfamily C Member 9 (CYP2C9) small molecule antagonists: luciferase reporter qHTS assay (AID 1671198). Further: nearly all actives have a fitted effect of over 50% in size. Further: potency means the concentration at half of the fitted maximal effect. On activity change, negative = inhibition: series mostly up to about 120 µM. Put shortly: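 P450-Glo proluciferin substrate with CYP2C9 enzyme; 10 min RT preincubation, then NADPH regeneration 1 h at 37C; luciferin detection reagent 20 min RT, luminescence in relative luminescence units.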

Experiment [15] has as its target Cytochrome P450 1A2 (Homo sapiens) (UniProt P05177). The experiment can be described thus: Cytochrome P450 Family 1 Subfamily A Member 2 (CYP1A2) small molecule antagonists: luciferase reporter qHTS assay (AID 1671199). Further: nearly all actives have a fitted effect of over 50% in size. Further: potency means the concentration at half of the fitted maximal effect. On activity change, negative = inhibition: series mostly up to about 120 µM. The procedure, abridged: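 Read-out is luminescence from luciferin detection reagent (20 min) proportional to CYP1A2 activity; compounds in DMSO preincubated 10 min with enzyme and proluciferin substrate, then NADPH regeneration solution, 1 h, room temperature.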

Experiment [16] addresses Voltage-gated inwardly rectifying potassium channel KCNH2 (Homo sapiens) (UniProt Q12809). The experiment can be described thus: Human Ether-a-go-go-Related Gene (hERG) channel small molecule antagonists: fluorescence cell-based qHTS assay (AID 1671200). Put shortly: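 Cell line hERG-U2OS; dye FluxOR II, 1 h RT dark; Tl+ stimulus; ex 480/em 540 nm, read each second for 2 min.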

In experiment [17] the target is Cytochrome P450 3A4 (Homo sapiens) (UniProt P08684). The experiment can be described thus: Cytochrome P450 Family 3 Subfamily A Member 4 (CYP3A4) small molecule antagonists: luciferase reporter qHTS assay (AID 1671201). Further: nearly all actives have a fitted effect of over 50% in size. Further: potency means the concentration at half of the fitted maximal effect. On activity change, negative = inhibition: series mostly up to about 120 µM. Put shortly:
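Room-temperature assay throughout: 10 min compound–enzyme/substrate preincubation, 1 h reaction after NADPH regeneration solution, 20 min detection. Luciferin formed from proluciferin substrate is quantified by luminescence.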

The target of experiment [18] is Nuclear receptor subfamily 1 group I member 2 (Rattus norvegicus) (UniProt Q9R1A7). The experiment can be described thus: Rat pregnane X receptor (rPXR) activation by small molecules, qHTS assay (AID 1346983). Further: nearly all actives have a fitted effect of over 20% in size. The following applies: rPXR luciferase reporter cells, One-Glo luminescence, 24 h; max activation: hits give high values. Put shortly:
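Cell-based rPXR activation assay: rPXR cells, 2,000 per well, rested 5hr at 37 C, then exposed to compounds in DMSO for 24 hr at 37 C. Luciferase activity read by One-Glo luminescence after 30 min at room temperature.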

Experiment [19] deals with Nuclear receptor subfamily 1 group I member 2 (Homo sapiens) (UniProt O75469). The experiment can be described thus: CYP3A4 induction through human pregnane X receptor (PXR) by small molecules, qHTS assay (AID 1346984). Further: nearly all actives have a fitted effect of over 40% in size. The procedure, abridged: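 After 24 h at 37C with compound, DPX-2 cells (HepG2, co-transfected PXR response element and CYP3A4 promoter-luciferase) got 3uM final P450-Glo Luciferin-IPA for 3 h; One-Glo luminescence followed.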

Experiment [20] shares this target. The experiment can be described thus: Human pregnane X receptor (PXR) activation by small molecules, qHTS assay (AID 1346985). Further: nearly all actives have a fitted effect of over 40% in size. The procedure, abridged:
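DPX-2 cells (HepG2 co-transfected with a PXR response element and a CYP3A4-promoter luciferase construct) were seeded at 2,000 per well, rested 5 hr at 37C, then exposed to DMSO-dissolved compounds for 24 hr. Activation was read as luciferase luminescence.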

A number with no mark means an inactive call. Records with an inconclusive call do not appear. Activity calls are given as the source filed them. Unless noted, the call rests on the fitted dose curve; in most records, active means well fitted curve in the direction sought with a large enough effect in the repeat runs; inconclusive means weak or mixed curves; inactive means no such curve, though single readings can be large; an effect the other way counts as inactive or inconclusive.
On the % scale 0 is the no-effect control and ±100 the full control effect.

Cytochrome P450 2C9 (Homo sapiens), sequence (P11712 whole entry, looked up): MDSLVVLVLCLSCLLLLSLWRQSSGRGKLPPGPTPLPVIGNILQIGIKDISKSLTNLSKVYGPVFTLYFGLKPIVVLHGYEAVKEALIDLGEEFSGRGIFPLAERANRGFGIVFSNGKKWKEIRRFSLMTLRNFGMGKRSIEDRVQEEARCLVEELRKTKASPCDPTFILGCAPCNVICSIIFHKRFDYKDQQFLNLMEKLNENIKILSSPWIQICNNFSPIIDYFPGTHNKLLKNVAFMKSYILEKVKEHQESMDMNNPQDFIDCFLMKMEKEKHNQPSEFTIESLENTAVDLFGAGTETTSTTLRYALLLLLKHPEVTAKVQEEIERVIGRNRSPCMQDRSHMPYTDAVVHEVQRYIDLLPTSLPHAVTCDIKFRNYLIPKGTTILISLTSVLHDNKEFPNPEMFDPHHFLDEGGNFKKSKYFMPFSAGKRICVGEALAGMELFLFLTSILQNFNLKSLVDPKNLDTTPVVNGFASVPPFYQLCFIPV
Thyrotropin-releasing hormone receptor (Homo sapiens), sequence (P34981 whole entry, looked up): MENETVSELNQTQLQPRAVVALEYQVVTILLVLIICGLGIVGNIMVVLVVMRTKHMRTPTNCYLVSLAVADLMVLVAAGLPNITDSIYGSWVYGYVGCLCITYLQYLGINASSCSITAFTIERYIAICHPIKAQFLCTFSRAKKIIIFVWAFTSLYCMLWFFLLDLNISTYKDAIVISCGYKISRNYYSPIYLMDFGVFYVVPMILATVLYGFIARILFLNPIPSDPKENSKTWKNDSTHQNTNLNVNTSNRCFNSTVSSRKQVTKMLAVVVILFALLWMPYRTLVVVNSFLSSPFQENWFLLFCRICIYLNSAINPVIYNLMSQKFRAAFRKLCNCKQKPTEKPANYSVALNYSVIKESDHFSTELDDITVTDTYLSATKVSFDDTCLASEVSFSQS
Nuclear receptor subfamily 1 group I member 2 (Homo sapiens), sequence (O75469 whole entry, looked up): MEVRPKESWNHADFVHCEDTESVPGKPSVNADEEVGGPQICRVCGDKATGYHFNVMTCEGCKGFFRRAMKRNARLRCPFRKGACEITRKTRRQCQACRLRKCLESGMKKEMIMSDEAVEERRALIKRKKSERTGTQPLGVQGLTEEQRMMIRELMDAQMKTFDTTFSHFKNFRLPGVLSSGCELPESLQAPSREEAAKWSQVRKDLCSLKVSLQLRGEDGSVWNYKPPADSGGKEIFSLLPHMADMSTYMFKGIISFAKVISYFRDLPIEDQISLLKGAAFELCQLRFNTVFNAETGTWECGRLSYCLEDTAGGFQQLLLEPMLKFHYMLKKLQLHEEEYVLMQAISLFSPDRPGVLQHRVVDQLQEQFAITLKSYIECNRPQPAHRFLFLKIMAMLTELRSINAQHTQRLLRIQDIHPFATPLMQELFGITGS
Cytochrome P450 2C19 (Homo sapiens), sequence (P33261 whole entry, looked up): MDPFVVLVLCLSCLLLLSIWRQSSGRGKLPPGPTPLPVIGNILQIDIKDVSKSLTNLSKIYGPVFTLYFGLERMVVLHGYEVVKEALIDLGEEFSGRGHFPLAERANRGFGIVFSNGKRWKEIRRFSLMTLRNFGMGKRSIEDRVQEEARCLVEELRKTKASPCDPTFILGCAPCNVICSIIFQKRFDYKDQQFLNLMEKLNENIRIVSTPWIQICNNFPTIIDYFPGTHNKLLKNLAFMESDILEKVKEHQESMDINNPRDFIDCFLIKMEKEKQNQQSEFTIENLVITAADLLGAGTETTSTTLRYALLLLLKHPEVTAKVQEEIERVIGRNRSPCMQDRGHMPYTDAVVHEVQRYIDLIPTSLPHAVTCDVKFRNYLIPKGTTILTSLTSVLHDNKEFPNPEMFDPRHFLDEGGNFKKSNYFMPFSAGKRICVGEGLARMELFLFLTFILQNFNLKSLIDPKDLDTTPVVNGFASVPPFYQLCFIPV
Cytochrome P450 3A4 (Homo sapiens), sequence (P08684 whole entry, looked up): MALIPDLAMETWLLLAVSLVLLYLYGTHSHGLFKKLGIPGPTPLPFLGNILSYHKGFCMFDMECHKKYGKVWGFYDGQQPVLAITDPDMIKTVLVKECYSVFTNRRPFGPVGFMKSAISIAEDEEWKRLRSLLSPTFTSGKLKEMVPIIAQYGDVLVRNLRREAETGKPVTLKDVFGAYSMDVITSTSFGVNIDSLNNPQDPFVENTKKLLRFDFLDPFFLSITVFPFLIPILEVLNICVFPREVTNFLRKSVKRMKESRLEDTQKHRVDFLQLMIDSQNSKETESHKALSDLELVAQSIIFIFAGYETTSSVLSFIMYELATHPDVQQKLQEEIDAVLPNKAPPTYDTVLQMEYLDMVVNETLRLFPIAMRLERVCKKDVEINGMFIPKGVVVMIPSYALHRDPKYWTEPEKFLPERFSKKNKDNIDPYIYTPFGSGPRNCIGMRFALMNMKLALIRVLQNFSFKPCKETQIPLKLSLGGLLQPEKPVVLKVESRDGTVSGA
Voltage-gated inwardly rectifying potassium channel KCNH2 (Homo sapiens), sequence (Q12809 whole entry, looked up): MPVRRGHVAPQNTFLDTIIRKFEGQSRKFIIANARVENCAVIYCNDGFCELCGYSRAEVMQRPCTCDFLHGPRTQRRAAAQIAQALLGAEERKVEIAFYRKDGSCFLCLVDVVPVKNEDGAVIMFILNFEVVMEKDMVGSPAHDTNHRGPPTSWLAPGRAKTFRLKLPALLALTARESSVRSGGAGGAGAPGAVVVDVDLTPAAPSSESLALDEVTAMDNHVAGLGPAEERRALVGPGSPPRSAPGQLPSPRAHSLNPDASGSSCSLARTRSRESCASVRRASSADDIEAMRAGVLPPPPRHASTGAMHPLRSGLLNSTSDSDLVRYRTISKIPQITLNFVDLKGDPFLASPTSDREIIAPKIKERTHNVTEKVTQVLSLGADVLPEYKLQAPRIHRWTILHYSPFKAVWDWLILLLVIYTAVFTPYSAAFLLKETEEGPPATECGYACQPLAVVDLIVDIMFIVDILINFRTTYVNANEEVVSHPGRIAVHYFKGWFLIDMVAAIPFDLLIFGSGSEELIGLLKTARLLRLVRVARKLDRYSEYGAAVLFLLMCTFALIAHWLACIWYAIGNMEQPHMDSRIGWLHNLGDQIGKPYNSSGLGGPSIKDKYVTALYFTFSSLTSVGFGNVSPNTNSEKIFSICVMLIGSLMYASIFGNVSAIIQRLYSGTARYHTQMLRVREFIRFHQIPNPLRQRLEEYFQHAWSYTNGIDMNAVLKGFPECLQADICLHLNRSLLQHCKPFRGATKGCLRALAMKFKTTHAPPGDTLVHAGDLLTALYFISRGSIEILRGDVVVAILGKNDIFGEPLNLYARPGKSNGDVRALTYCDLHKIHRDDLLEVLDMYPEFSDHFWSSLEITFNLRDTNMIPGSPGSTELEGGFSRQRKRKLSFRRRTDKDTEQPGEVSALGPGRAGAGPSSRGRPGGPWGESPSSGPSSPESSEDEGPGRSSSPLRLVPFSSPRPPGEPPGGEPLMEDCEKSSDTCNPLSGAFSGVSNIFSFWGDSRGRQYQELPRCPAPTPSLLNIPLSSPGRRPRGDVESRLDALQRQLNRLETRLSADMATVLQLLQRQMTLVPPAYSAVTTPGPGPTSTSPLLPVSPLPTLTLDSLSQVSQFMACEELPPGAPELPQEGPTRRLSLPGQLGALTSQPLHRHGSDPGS
Acetylcholinesterase (Homo sapiens), sequence (P22303 whole entry, looked up): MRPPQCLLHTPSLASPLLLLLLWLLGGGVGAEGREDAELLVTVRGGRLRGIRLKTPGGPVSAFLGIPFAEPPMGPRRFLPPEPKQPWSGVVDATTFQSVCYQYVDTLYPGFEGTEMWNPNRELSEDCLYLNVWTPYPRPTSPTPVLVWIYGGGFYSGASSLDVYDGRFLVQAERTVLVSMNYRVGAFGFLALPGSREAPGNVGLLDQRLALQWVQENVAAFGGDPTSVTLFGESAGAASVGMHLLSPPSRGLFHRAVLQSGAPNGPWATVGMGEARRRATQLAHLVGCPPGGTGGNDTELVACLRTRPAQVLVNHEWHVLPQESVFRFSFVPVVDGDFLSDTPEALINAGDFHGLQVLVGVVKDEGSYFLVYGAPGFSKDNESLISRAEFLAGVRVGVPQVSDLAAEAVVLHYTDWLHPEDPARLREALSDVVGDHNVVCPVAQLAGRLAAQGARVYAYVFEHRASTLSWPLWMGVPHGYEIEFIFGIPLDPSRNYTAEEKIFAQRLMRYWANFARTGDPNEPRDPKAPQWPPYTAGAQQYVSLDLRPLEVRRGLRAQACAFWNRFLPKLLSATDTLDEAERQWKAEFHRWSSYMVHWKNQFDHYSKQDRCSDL
Cytochrome P450 1A2 (Homo sapiens), sequence (P05177 whole entry, looked up): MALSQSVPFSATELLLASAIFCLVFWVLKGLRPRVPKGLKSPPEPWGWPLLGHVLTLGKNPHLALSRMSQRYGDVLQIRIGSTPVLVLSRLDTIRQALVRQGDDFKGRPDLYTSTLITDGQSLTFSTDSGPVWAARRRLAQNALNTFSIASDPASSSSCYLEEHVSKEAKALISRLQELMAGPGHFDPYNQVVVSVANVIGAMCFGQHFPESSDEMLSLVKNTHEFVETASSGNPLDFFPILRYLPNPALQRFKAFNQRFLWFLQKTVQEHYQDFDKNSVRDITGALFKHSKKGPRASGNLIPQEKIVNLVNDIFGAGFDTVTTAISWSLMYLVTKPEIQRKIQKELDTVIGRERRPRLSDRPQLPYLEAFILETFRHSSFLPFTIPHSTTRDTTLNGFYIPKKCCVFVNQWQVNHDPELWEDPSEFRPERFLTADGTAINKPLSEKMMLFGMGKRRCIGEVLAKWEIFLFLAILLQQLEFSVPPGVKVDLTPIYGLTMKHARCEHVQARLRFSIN

Take `CC(Cl)C(C)Cl` (stereo not drawn): the Potency result in experiment [1], in [2], in experiment [3], in experiment [4], in [5] and in experiment [6] was “inactive” each time. Further, the Potency entry in experiment [7], in [8], in experiment [9], in experiment [10], in [11] and in [12] was “inactive” in each case. The Potency entry in [13], in experiment [14], in [15], in experiment [16] and in experiment [17] was “inactive” each time.

Regarding `O=C(NC(=O)c1c(F)cccc1F)Nc1ccc(OC(F)(F)C(F)OC(F)(F)F)c(Cl)c1` (stereo not drawn), the Potency entry in [1], in experiment [2], in experiment [3], in experiment [4], in [5] and in experiment [6] was “inactive” throughout. Also, the Potency entry in [7], in [8], in [9], in experiment [10], in [11] and in experiment [12] was “inactive” in each case. For the same molecule, the Potency result in experiment [13], in experiment [16] and in experiment [17] was “inactive” each time. Also, the Potency in experiment [14] was 19.5 µM (active).

Take `O=NN1CCCCCC1`: the Potency result in [1], in experiment [2], in experiment [3], in [4], in experiment [5] and in [6] was “inactive” in each case. Also, the Potency entry in experiment [7], in experiment [8], in experiment [9], in experiment [10], in experiment [11] and in experiment [12] was “inactive” each time. Moreover, the Potency result in experiment [13], in experiment [14] and in [17] was “inactive” throughout.

Take `O=C(O)C(F)(F)C(F)(F)C(F)(F)C(F)(F)C(F)(F)C(F)(F)C(F)(F)C(F)(F)C(F)(F)C(F)(F)F`: the Potency entry in experiment [1], in experiment [2], in experiment [3], in experiment [4], in [5] and in experiment [6] was “inactive” each time. The Potency result in experiment [7], in experiment [8], in experiment [9], in experiment [10], in experiment [11] and in experiment [12] was “inactive” in each case. The Potency result in [13], in experiment [15], in [16] and in experiment [17] was “inactive” each time. Also, the Potency in experiment [14] was 5.34 µM (active).

On to `C=CCC1([C@H](C)CCC)C(=O)NC(=O)NC1=O`, for which the Potency result in [1], in experiment [2], in experiment [3], in [4], in experiment [5] and in [6] was “inactive” each time. For the same molecule, the Potency result in experiment [7], in [8], in experiment [9], in experiment [10], in [11] and in experiment [12] was “inactive” in each case. Besides, the Potency result in experiment [13], in experiment [15] and in experiment [16] was “inactive” throughout. The Potency in experiment [17] was 31.4 µM (active).

With `O=[N+]([O-])C(Br)(CO)CO`, the Potency entry in [1], in [2], in experiment [3], in [5], in experiment [6] and in experiment [7] was “inactive” each time. The Potency entry in experiment [19], in experiment [20], in experiment [10], in [12], in experiment [16] and in experiment [17] was “inactive” in each case. The Potency in experiment [4] is 61.1 µM (active); in experiment [8] it was 79.6 µM (active); in experiment [9], 63.3 µM (active); in experiment [11], 71 µM (active); in experiment [13], 6.33 µM (active); in [14], 5.03 µM (active). Moreover, the Potency in [15] was 17.8 µM (active). Also, the max activation in [18] is -5.03%.

As to `NCC(CC(=O)O)c1ccc(Cl)cc1` (stereo not drawn), the activation in [1] is -0.989% [at 0.218 µM]; in experiment [7], -6.38% [at 0.349 µM]. Besides, the activity change, negative = cytotoxicity is -0.756% [at 0.349 µM] in experiment [2], 5.63% [at 0.349 µM] in experiment [4] and 8.17% [at 0.349 µM] in experiment [6]. Moreover, the caspase activation in experiment [3] was 1.78% [at 0.349 µM]. For the same molecule, the caspase-3/7 activation in experiment [5] was -0.192% [at 0.349 µM]. For the same molecule, in experiment [8], the activity, negative = inhibition is 4.84% [at 0.435 µM]. Besides, the activity change, negative = inhibition in experiment [9] was 1.42% [at 0.435 µM]; in [10] it was 5.21% [at 0.439 µM]; in experiment [11], -0.275% [at 0.435 µM]; in experiment [12], -6.8% [at 0.435 µM]; in experiment [13], -14.5% [at 0.435 µM]; in [14], 1.42% [at 0.435 µM]. Further, the activity change, negative = inhibition is 12.7% [at 0.435 µM] in experiment [15], -9.45% [at 0.29 µM] in experiment [16] and 4.59% [at 0.435 µM] in experiment [17].

The values above are taken from PubChem BioAssay (Tox21).
